About 13,000 (27%) of roughly 48,000 compounds showed an effect of 50% or more. The list shows a part of the results.
The compounds below were run on Wolbachia pipientis (assay: Anti-Wolbachia Cell-Based Screen). Settings: 5 µM.
Format: functional
Set-up: scale not given: in the data most compounds retested in dose-response had high values

Structure (SMILES)	Percent Effect [%]
COCC1CCN(C(=O)c2cccc(S(=O)(=O)NCC3(C)COC3)c2)C1 (stereo unspecified)	-10.59
Cc1cc(CN(C)C(=O)NC2CCS(=O)(=O)C2)no1 (stereo unspecified)	4.321
CCOCCn1c(=O)[nH]c2cc(C(=O)N(C)Cc3nc(C)cs3)ccc21	-23.7
Cc1noc(-c2cccnc2N2CCOC(C)(c3cnn(C)c3)C2)n1 (stereo unspecified)	-3.53
c1ccc(-c2nc(CNC3CCCN(c4cccnn4)C3)no2)cc1 (stereo unspecified)	-14.96
Cc1c(Br)cccc1C(=O)NCc1cnn(C)c1	-14.4
C=C(C)COc1ccccc1CNC(CC)c1ccnn1C (stereo unspecified)	-26.14
CC(C)S(=O)(=O)CC(=O)N(Cc1ccsc1)c1ccccc1	-3.342
O=S(=O)(CCC1CCCO1)NCc1ncc(-c2ccccc2)o1 (stereo unspecified)	-10.29
CCCc1cnc(C)nc1N1CCC2(CCCO2)CC1	-4.323
Cc1nc2sccn2c1C(=O)N1CCc2c(nc(N(C)C)[nH]c2=O)C1	14.79
O=C(O)[C@@H]1CN(C(=O)CCc2ccccn2)C[C@H]1c1ccccc1	11.77
O=C1NC2(Cc3ccccc31)CN(CC1CCNCC1)C2	115.6
N#CCCN(CC1CC1)S(=O)(=O)c1cccc(Cl)c1	-14.4
CC(C)CCC(=O)NCCc1ccn(-c2ccccc2)n1	127.8
CC(C)N(Cc1ccc(C#N)cc1)Cc1nnsc1Cl	-0.2197
O=C(N[C@@H]1CN(c2ncccn2)C[C@@H]2CCCO[C@@H]21)c1ccncc1.O=C(O)C(F)(F)F.O=C(O)C(F)(F)F	-5.975
CN(C(=O)C1CCCC1)C(c1cccc(F)c1)c1ccccn1 (stereo unspecified)	96.46
CO[C@@H]1CCN(Cc2cnn(C)c2)[C@@H]2CN(Cc3ccco3)C[C@@H]21.O=C(O)C(F)(F)F.O=C(O)C(F)(F)F	6.003
c1ccc(-c2nc(CN3CCn4c(nnc4C4CC4)C3)cs2)cc1	1.064
CNS(=O)(=O)c1cccc(CNc2cc(C(F)(F)F)ccn2)c1	-5.444
COc1cccc(CC(=O)N2CC[C@@H]3NC(=O)CC[C@@H]32)c1	-6.606

Structure (SMILES)	Percent Effect [%]
CN(C1CCCCC1)S(=O)(=O)NC1CCCN(c2ncccn2)C1 (stereo unspecified)	-0.1008
O=C1CN(c2ccc(CNC(=O)NCCO)cc2)CCN1	104.3
Cn1cc(N2C(=O)CC[C@@H]3[C@H]2CCN3Cc2nccs2)cn1.O=C(O)C(F)(F)F	92.26
N[C@@H]1CCN(Cc2ccc(-c3nc(-c4cccnc4)cc(=O)[nH]3)cc2)C1	4.047
COCC(=O)N1CCN(C(=O)c2cccs2)C[C@H]1C(=O)OC	-7.618
O=C(c1cccs1)N1CCCn2cnc(COCC3CC3)c2C1	6.591
Cc1cnn(CC2CCCN2C(=O)c2ccc(Cl)cc2F)c1 (stereo unspecified)	130.9
Cc1cc(N2CCC(NC(=O)CCC3CCCO3)CC2)nc(C)n1 (stereo unspecified)	7.946
Cc1nc(CN2CCc3ncnc(C4CCOC4)c3CC2)cs1.O=C(O)C(F)(F)F (stereo unspecified)	-5.983
CNC(=O)NCC(=O)N(C)C(c1ccc(Cl)cc1)c1cccnc1 (stereo unspecified)	108.8
Cc1nc(C)n(C2CCCN(C(=O)CCOc3cccc(F)c3)C2)n1 (stereo unspecified)	103.4
COCCOc1ncccc1C(=O)Nc1ccc(-n2cncn2)c(F)c1	-9.189
CCC(=O)NC(CC)c1ccccc1C (stereo unspecified)	115.1
Cc1cc(C)c(CNC(=O)NCC2CCCN2C)c(=O)[nH]1 (stereo unspecified)	-15.32
CSCc1ccc(N(C)CC2CCCN(C(C)C)C2)nc1 (stereo unspecified)	-13.33
NC(=O)N1C[C@@H]2CN(C(=O)c3ccco3)C[C@@H]2C1	-28.89
Cc1nnc2n1CCN(C(=O)c1cn(-c3ccc(F)cc3)nn1)C2	133.8
CO[C@@H]1CCN(c2ncccn2)[C@H]1Cc1ccccc1	-5.923
CC(=O)Nc1nc(C)c(S(=O)(=O)NCCc2cccnc2)s1	82
COCCN1CCN(CC(C)(O)c2cccc(C(F)(F)F)c2)CC1 (stereo unspecified)	78.04
CN1CC[C@H](c2nnc(-c3cncn3C)o2)C1	-6.33
CCC1=N[C@@]2(CC[C@@H]3CN(Cc4ccc(C)cc4)C[C@@H]32)C(=O)N1C.O=C(O)C(F)(F)F	81.5

Structure (SMILES)	Percent Effect [%]
O=C1COc2cc(S(=O)(=O)NCCC3=CCCCC3)c(Br)cc2N1	12.05
CCC(CNC(=O)c1ccc(C(N)=O)cc1)Oc1cccc(F)c1 (stereo unspecified)	-8.287
COc1ccc(CN2CCC[C@H]2c2nc(-c3cncnc3N)no2)cc1	-2.568
c1cc(-c2cncc(C3CCNCC3)n2)n[nH]1	120.5
Cc1nc(N2CCCC(OCc3ccccn3)C2)c2c(C)noc2n1 (stereo unspecified)	99.09
C1CCN(CCN2CCCCC2C2OCCO2)CC1 (stereo unspecified)	105.6
N#CC1(NC(=O)c2nccc3ccccc23)CCSCC1	-2.14
CC(=O)c1ccc(C(=O)N2C[C@@H]3CC[C@H](C2)N(Cc2ccccc2)C3)s1	-1.466
CN(C)C(C(=O)NCC(F)(F)F)c1cccc(F)c1 (stereo unspecified)	-4.686
COc1ccc(-c2cn3c(n2)CO[C@@H](CNCc2nccn2C)C3)cc1	1.884
O=C(c1ccco1)N1CCc2c(nc(-c3ccncc3)[nH]c2=O)C1	13.85
Cc1ccccc1-c1csc2c(=O)[nH]c(N3CCCC(C(=O)O)C3)nc12 (stereo unspecified)	12.14
CCN1CC(O)CN(C(=O)c2ccc(SC)cc2)CC1=O (stereo unspecified)	105.2
Cc1cn2c(n1)CCC(NC(=O)c1ccc(OCC3CC3)nc1)C2 (stereo unspecified)	-16.45
O=C(NCCc1ccccn1)[C@@H]1CC[C@@H]2[C@@H](CCN2Cc2ccoc2)O1.O=C(O)C(F)(F)F.O=C(O)C(F)(F)F	100.1
Cc1noc(C)c1CC(=O)OCc1nc(N)c2ccccc2n1	-18.91
O=C(NC[C@H]1OC[C@@H](NC2CCC2)[C@@H]1O)c1cccs1	2.166
CCC[C@@H]1CN(Cc2ccc(C(F)(F)F)nc2)C[C@H]1NS(C)(=O)=O	-0.637
O=C1CCC[C@]2(CN(S(=O)(=O)C3CCCCC3)C[C@H]2c2cccnc2)N1	155.7
Cc1ccc(NC2(C(=O)NCCCc3c(C)n[nH]c3C)CCCC2)cc1	12.56
CS(=O)(=O)N1C[C@@H]2CC[C@H](C1)N(C(=O)Cn1ccc3ccccc31)C2	-4.366
CCNc1cc(N2CCN(C(=O)c3ccc(OC)cc3)CC2)nc(C)n1	4.812

— ChEMBL document CHEMBL3988442, “University of Dundee, Small-Polar-MMV Screening Library” (2021)
